# According to PubChem BioAssay AID686970 (National Center for Advancing Translational Sciences (NCATS), 2013):
# The campaign covered roughly 360,000 compounds. About 6,000 (1.7%) were called active. Inconclusive results (about 8%) are left out. For the sample, actives were picked, then their nearest neighbours and some compounds at random. Unmarked numbers belong to inactive results. Calls come from the whole dose curve; as a rule, active = well fitted cell-killing curve with a large enough effect; inconclusive = small, poorly fitted or top-dose-only effect, or effect the other way; inactive = flat fitted curve, though single readings scatter.
# Assay: qHTS for induction of synthetic lethality in tumor cells producing 2HG: qHTS for the HT-1080-NT fibrosarcoma cell line; note: nearly all actives have a fitted effect of over 55% in size
# Settings: HT-1080-NT fibrosarcoma viability, CellTiter-Glo ATP luminescence, 48 h; series mostly up to 46.1 µM; activity, negative = less viability: at the top concentration
# Text: Unbiased genomic sequencing for 22 glioma genomes found recurrent mutation of IDH1 on chromosome 2q33, a gene encoding the cytosolic isoform of IDH1 associated with the tricarboxylic acid cycle (TCA) that catalyzes the oxidative decarboxylation of isocitrate, yielding alpha-ketoglutarate and CO2 via NADP+ to NADPH conversion. Subsequent studies confirmed the recurrent IDH mutations in up to 70% of secondary gliomas and in 10% of AML cases. In addition, the somatic mutation of cancer-associated IDH1 is a point mutation resulting in various amino-acid substituents at Arginine132 (IDH1 R132), a key residue found in the enzyme's active site that when mutated, results in the loss-of-function in metabolizing isocitrate but confers a gain-of-function to produce the oncometabolite 2-hydroxyglutarate (2HG). This in effect defines IDH1 as an oncogene and provides an extraordinary opportunity to discover chemical probes against mutant IDH1 that may translate into much needed new therapies for glioma and AML patients.
# This assay aims to perform a synthetic lethal screen for chemical probes specific for 2HG-producing tumor cells using matched paired cell lines (1) HT-1080-NT fibrosarcoma cell line that overproduces 2HG and (2) HT-1080-IDH1KD cell line which has IDH1 expression knocked-down. Desirable compounds are toxic to the NT fibrosarcoma cells but not to the IDH1KD cell line. The data in this AID corresponds to the results of the qHTS against the HT-1080-NT fibrosarcoma cell line.
# [1] Dang L, Jin S, Su SM. IDH mutations in glioma and acute myeloid leukemia. Trends of Mol Med. 2010; 16(9): 387-97.
# [2] Dang L et al. Cancer-associated IDH1 mutations produce 2-hydroxyglutarate. Nature. 2010; 465(7300):966.
# NIH Molecular Libraries Probe Production Centers Network [MLPCN]
# NIH Chemical Genomics Center [NCGC]
# Assay Submitter (PI): Lenny Dang Ph.D., Agios Pharmaceuticals
# Suspensions of trypsinized HT-1080-NT cells were dispensed into white, tissue culture-treated, solid 1536-well plates at 5uL/well (750 cells/well final concentration) in RPMI medium supplemented with 5% FBS. Plates were incubated at 37 degrees C for 2 hours, after which 23 nL of compounds or DMSO were delivered to each well using a pin tool. Plates were then incubated at 37 degrees C for an additional 48 hours. CellTiter-Glo viability reagent (Promega) was dispensed into wells (2.5uL/well) and incubated at room temperature for 10 minutes. The plates were measured on a PerkinElmer ViewLux plate reader for luminescent signal (clear filter, 1 sec exp). DMSO-treated control wells and media-only (no cells) control wells were used to normalize %Activity of identified toxic compounds; DMSO-treated wells corresponded to 0%Activity (100% viability), while media-only controls were used to normalize 100%Activity (0% viability).
# Concentration-response curves were fitted to the signals arising from the resulting luminescence. The concentration-effect curves were then classified based on curve quality (r2), response magnitude and degree of measured activity, and compounds were subsequently categorized based on their curve class.
# Potency is the fitted concentration of half-maximal effect.
SMILES,"activity, negative = less viability",Potency
CCOc1ccc2[nH]c(=O)c(CN(Cc3nnnn3CCc3ccccc3)CC3CCCO3)cc2c1 (configuration not stated),-0.584% (inactive),
COc1ccc(C(=O)Nc2cccc(S(C)(=O)=O)c2)cc1,5.39% (inactive),
CCC1(CC)Cc2ccccc2-c2nc(CCl)[nH]c(=O)c21,-27.6% (inactive),
CC(C)c1cc(CN2CCOCC2)cc(C(C)C)c1O,2.87% (inactive),
CN1C(CC(=O)Nc2ccc(Br)cc2)c2ccccc2CC1(C)C (configuration not stated),,18.4 µM (active)
Cc1cc(NC(=O)CSc2nnc(-c3ccco3)n2N)no1,2.26% (inactive),
CCOc1ccccc1NC(=O)Cn1ncc2ccc([N+](=O)[O-])cc21,-2.56% (inactive),
COc1cc(SC#N)ccc1N=Cc1c(C)[nH]n(-c2ccc(C)cc2)c1=O,,25.9 µM (active)
O=[N+]([O-])c1c(NCCO)cc(Sc2nc3ccccc3s2)c2nonc12,,5.62 µM (active)
CC(C)[C@H](NC(=O)c1ccccc1F)C(=O)Nc1cccc(S(=O)(=O)N2CCOCC2)c1,1.57% (inactive),
OCCc1ccc(NCCc2ccco2)cc1,18.1% (inactive),
COc1ccc(-c2c(C)cc3oc(=O)cc(-c4ccccc4)c3c2C)cc1F,10.6% (inactive),
CCc1nc2c(OCCOc3ccccc3)cccn2c1N(C)C(=O)c1cccs1,12.8% (inactive),
CC1(Oc2ccccc2-c2ccno2)CCN(Cc2ccc(-c3ccccc3)o2)C1 (configuration not stated),-24.5% (inactive),
Cc1cc(C)cc(NS(=O)(=O)c2ccc(Oc3ncc(C(F)(F)F)cc3Cl)cc2)c1,,23.1 µM (active)
COc1cccc(-c2cc3nc(NCCOc4ccccc4Cl)n(C)c(=O)c3s2)c1,3.07% (inactive),
CCOC(=O)[C@]12CCCC=C1N(Cc1ccc3c(c1)OCO3)C(=O)[C@H](CC(=O)NCc1cccs1)C2,-21% (inactive),
O=C(COC(=O)c1cccc(Cl)c1Cl)NC1CCCCCC1,-0.557% (inactive),
Cn1nccc1NC(=O)Nc1ccc(OC(F)(F)F)cc1,-1.39% (inactive),
CC(=O)Nc1cccc(-c2cc(NC=O)c3ncc(-c4ccc(F)c(Cl)c4)n3c2)c1,,18.4 µM (active)
CC(C)Nc1ncnc2c1ncn2[C@H]1CN(Cc2ccncc2)C[C@@H](CO)O1,13.7% (inactive),
COc1ccc(-c2ccc(Nc3ccc(S(=O)(=O)N4CCCC4)cc3)nn2)cc1OC,,11.2 µM (active)
OC[C@@H]1CN(Cc2ccc(-c3ccccc3)cc2)C[C@H](n2cnc3c(NC4CCCC4)ncnc32)O1,,9.2 µM (active)
Cc1ccc(C(=O)Nc2c(-c3ccccc3)[nH][nH]c2=O)cc1,18.6% (inactive),
COc1ccc(OC)c(C(O)c2ncc(-c3cccc(C(F)(F)F)c3)[nH]2)c1 (configuration not stated),-8.49% (inactive),
O=C(COC(=O)CCc1c[nH]c(=O)[nH]1)Nc1ccccc1Cl,16.6% (inactive),

SMILES,"activity, negative = less viability",Potency
O=C(COC(=O)c1ccc(S(=O)(=O)N2CCCCCC2)cc1)Nc1ccccc1C(F)(F)F,-0.234% (inactive),
Cn1cccc1/C=N/NC(=O)c1ccc(OC(F)(F)C(F)F)cc1,9.82% (inactive),
COc1cccc(/C=N/Nc2ncc(C(F)(F)F)cc2Cl)c1O,,16.4 µM (active)
NC(=O)CSc1nnc(NC(=O)c2ccc3ccccc3c2)s1,10.5% (inactive),
Cc1cccc(C)c1Cn1c(C)c(C(=O)NCc2cccc(Cl)c2)sc1=O,-9.39% (inactive),
O=Nc1c(O)cc(O)c2ccccc12,-1% (inactive),
Cc1cc(=O)c2ccc(NC(=O)c3ccccc3)cc2[nH]1,27.7% (inactive),
CCOC(=O)N1CCN(C(=O)c2ccccc2N(Cc2ccccc2)S(=O)(=O)c2ccc(OC)cc2)CC1,,3.26 µM (active)
CC(C)(O)C#Cc1ccc(CN2CCC(CO)(CCc3ccccc3)CC2)cc1,-5.63% (inactive),
COc1ccc(C)cc1-n1nnnc1SCc1nc2ccccc2c(=O)[nH]1,,14.6 µM (active)
COc1cc(NC(=O)c2[nH]cnc2C(N)=O)cc(C(=O)Nc2cccc(C(F)(F)F)c2)c1,,18.4 µM (active)
COc1cccc(CNC(=O)c2n[nH]c3ccccc23)c1,-22% (inactive),
Nc1nc2c(ncn2[C@@H]2O[C@H](CNCc3ccc(OCCCN4CCOCC4)cc3)[C@@H](O)[C@H]2O)c(=O)[nH]1,23.9% (inactive),
O=C(NCCc1ccc(Cl)cc1)c1cccc(N2CCCC2=O)c1,12.6% (inactive),
COc1ccc(NS(=O)(=O)c2ccc(C(=O)Nc3c(C)n(C)n(-c4ccccc4)c3=O)cc2)cc1,-12% (inactive),
Cc1ccc(S(=O)(=O)N2CCOCC2)cc1NC(=O)c1ccncc1,0.491% (inactive),
O=C(Nc1cc(C(F)(F)F)ccc1Cl)C(=O)N1CCCCC1,20.2% (inactive),
CCOC(=O)N1CCN(CCC(=O)Nc2ccccc2)CC1,16.3% (inactive),
COc1ccc(C(=O)NN(C)c2nc(-c3ccccc3)cc(C)c2S(C)(=O)=O)cc1,-2.05% (inactive),
COc1ccc(C(=O)OCC(=O)Nc2cccc(C(C)=O)c2)cc1OC,-1.17% (inactive),
NC(Cc1ccc(F)cc1)c1csc(Nc2nncc3ccccc23)n1 (configuration not stated),,23.1 µM (active)
COc1ccc(NC(=O)N(C)C[C@@H]2OCc3cn(nn3)CCCC(=O)N([C@H](C)CO)C[C@H]2C)c(OC)c1,-9.92% (inactive),
Cc1ccc(NC(=O)N2CCC(C(=O)NCc3ccc(F)cc3)CC2)cc1,8.01% (inactive),
C[C@H]1CN([C@@H](C)CO)C(=O)c2cc(Br)cnc2O[C@H]1CN(C)S(=O)(=O)c1cccs1,5.18% (inactive),
Cc1ccc(CN(C)C[C@@H]2OCc3cnnn3CCCC(=O)N([C@@H](C)CO)C[C@H]2C)cc1,-0.921% (inactive),
COc1ccc(C(=O)NC2CC(C)(C)NC(C)(C)C2)cc1OC,17% (inactive),
